This note sets out measurements from PubChem BioAssay (NCATS).

Molecules are shown by their SMILES. Results filed as inconclusive are left out. Active and inactive are the calls of the source. Calls come from the whole dose curve; as a rule, active = well fitted curve in the direction sought with a large enough effect; inconclusive = small, poorly fitted or top-dose-only effect, or another doubt; inactive = no such curve, though single readings can be large; an effect the other way counts as inactive or inconclusive.

Assay [1] is described as follows: Quantitative High-Throughput drug screen in 47 multiple myeloma cell lines against the NCATS MIPE library collection: FR4_PLB cell viability assay (AID 1918924; note: nearly all actives have a fitted effect of over 35% in size). An outline of the steps:
(§1)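 Luminescent ATP measurement with CellTiter-Glo gives viability, scaled between DMSO-only wells (100%) and media-only wells (0%). Cells, 500 per well, faced library compounds for 48 hours at 37C.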

Assay [2] can be described thus: Quantitative High-Throughput drug screen in 47 multiple myeloma cell lines against the NCATS MIPE library collection: Delta47_JCRB cell viability assay (AID 1918925; note: nearly all actives have a fitted effect of over 45% in size; note: potency is the fitted concentration of half-maximal effect). An outline of the steps:
(§2)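 Relative luminescence from CellTiter-Glo served as the viability signal, referenced to DMSO-treated (100%) and cell-free medium (0%) controls. Treatment lasted 48 hours at 37C with 500 cells per well.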

Assay [3] in a line: Quantitative High-Throughput drug screen in 47 multiple myeloma cell lines against the NCATS MIPE library collection: AMO1_DSMZ cell viability assay (AID 1918927; note: nearly all actives have a fitted effect of over 30% in size; note: potency is the fitted concentration of half-maximal effect). An outline of the steps: as §2
A short description of assay [4]: Quantitative High-Throughput drug screen in 47 multiple myeloma cell lines against the NCATS MIPE library collection: ARP1_JJKsccF8 cell viability assay (AID 1918928; note: nearly all actives have a fitted effect of over 40% in size; note: potency is the fitted concentration of half-maximal effect). An outline of the steps:
(§3)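 Myeloma cells at 500 per well in 1536-well format treated with MIPE 4.0 library by pin transfer for 48 h at 37C, 5% CO2. Viability from ATP luminescence (CellTiter-Glo), normalized to DMSO (100%) and media-only (0%) wells.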

Assay [5] can be described thus: Quantitative High-Throughput drug screen in 47 multiple myeloma cell lines against the NCATS MIPE library collection: ARD_JJKsccE7 cell viability assay (AID 1918929; note: potency is the fitted concentration of half-maximal effect). In outline:
as §2

Assay [6] in a line: Quantitative High-Throughput drug screen in 47 multiple myeloma cell lines against the NCATS MIPE library collection: Karpas620_DSMZ cell viability assay (AID 1918959). Note: nearly all actives have a fitted effect of over 30% in size. Note: potency is the fitted concentration of half-maximal effect. An outline of the steps:
as §1

Assay [7] can be described thus: Quantitative High-Throughput drug screen in 47 multiple myeloma cell lines against the NCATS MIPE library collection: KMM1_JCRB cell viability assay (AID 1918960). Note: nearly all actives have a fitted effect of over 30% in size. Note: potency is the fitted concentration of half-maximal effect. An outline of the steps:
as §3

The nature of assay [8]: Quantitative High-Throughput drug screen in 47 multiple myeloma cell lines against the NCATS MIPE library collection: Karpas417_ECACC cell viability assay (AID 1918961). The note with it: Karpas417 myeloma viability, CellTiter-Glo ATP luminescence, 48 h; viability (% of DMSO): at 45.8 µM (top of the series). In outline: (§4)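 Steps: seed 500 cells per well; pin-transfer MIPE 4.0 library; incubate 48 h at 37C, 5% CO2, humidified; add CellTiter-Glo, 5 min room temperature; read luminescence.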

Assay [9] in a line: Quantitative High-Throughput drug screen in 47 multiple myeloma cell lines against the NCATS MIPE library collection: KHM11_PLB cell viability assay (AID 1918962). Note: nearly all actives have a fitted effect of over 35% in size. Note: potency is the fitted concentration of half-maximal effect. An outline of the steps: as §1
The nature of assay [10]: Quantitative High-Throughput drug screen in 47 multiple myeloma cell lines against the NCATS MIPE library collection: JIM3_ECACC cell viability assay (AID 1918963; note: nearly all actives have a fitted effect of over 35% in size). In outline: as §1
Assay [11] can be described thus: Quantitative High-Throughput drug screen in 47 multiple myeloma cell lines against the NCATS MIPE library collection: JIM1_ECACC cell viability assay (AID 1918964; note: potency is the fitted concentration of half-maximal effect). An outline of the steps: as §2
Assay [12] is described as follows: Quantitative High-Throughput drug screen in 47 multiple myeloma cell lines against the NCATS MIPE library collection: INA6_PLB cell viability assay (AID 1918965; note: nearly all actives have a fitted effect of over 55% in size; note: potency is the fitted concentration of half-maximal effect). In outline: as §4
Assay [13] in a line: Quantitative High-Throughput drug screen in 47 multiple myeloma cell lines against the NCATS MIPE library collection: JJN3_DSMZ cell viability assay (AID 1918966; note: nearly all actives have a fitted effect of over 50% in size; note: potency is the fitted concentration of half-maximal effect). An outline of the steps:
as §2

Assay [14] in a line: Quantitative High-Throughput drug screen in 47 multiple myeloma cell lines against the NCATS MIPE library collection: H1112_PLB cell viability assay (AID 1918967; note: nearly all actives have a fitted effect of over 30% in size; note: potency is the fitted concentration of half-maximal effect). An outline of the steps:
as §2

Assay [15] in a line: Quantitative High-Throughput drug screen in 47 multiple myeloma cell lines against the NCATS MIPE library collection: KMS12BM_JCRB cell viability assay (AID 1918971). Note: nearly all actives have a fitted effect of over 35% in size. Note: potency is the fitted concentration of half-maximal effect. An outline of the steps: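 Inhibition of cell viability is measured here. Each line was plated at 500 cells per well, treated with MIPE 4.0 drugs, kept 48 hours at 37C, then assayed for ATP content by CellTiter-Glo luminescence.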

Assay [16] can be described thus: Quantitative High-Throughput drug screen in 47 multiple myeloma cell lines against the NCATS MIPE library collection: EJM_DSMZ cell viability assay (AID 1918926; note: nearly all actives have a fitted effect of over 30% in size; note: potency is the fitted concentration of half-maximal effect). In outline: as §2
The nature of assay [17]: Quantitative High-Throughput drug screen in 47 multiple myeloma cell lines against the NCATS MIPE library collection: KMS27_JCRB cell viability assay (AID 1918970). Note: nearly all actives have a fitted effect of over 30% in size. Note: potency is the fitted concentration of half-maximal effect. The note with it: KMS27 myeloma cells, CellTiter-Glo ATP viability, 48 h; viability (% of DMSO): at 45.8 µM (top of the series). In outline:
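Viability inhibition screen, 48 h compound exposure, luminescent ATP read-out.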

Assay [18] can be described thus: Quantitative High-Throughput drug screen in 47 multiple myeloma cell lines against the NCATS MIPE library collection: Karpas25_ECACC cell viability assay (AID 1918968; note: nearly all actives have a fitted effect of over 35% in size). In outline:
as §2

As for `CC(NCCc1ccc(O)cc1)C(O)c1ccc(O)cc1` (configuration not stated), the Potency result in assay [1], in assay [2], in assay [3], in assay [4], in [5] and in assay [6] was “inactive” each time. Moreover, the Potency entry in [8], in assay [9], in assay [10], in [11], in assay [12] and in assay [13] was “inactive” in each case. The Potency result in [14] and in assay [15] was “inactive” throughout. Also, in assay [7], the Potency was 0.132 µM (active).

For the compound `N#CC(c1ccc(Cl)cc1)c1c(Cl)cc(-n2ncc(=O)[nH]c2=O)cc1Cl` (configuration not stated), in assay [1], the Potency result is “inactive”. The Potency in [2] was 23.5 µM (active); in assay [16] it was 16.6 µM (active); in [3], 5.26 µM (active); in [5], 18.7 µM (active); in assay [6] it was 10.5 µM (active); in [7] it was 5.9 µM (active). The Potency is 372 nM (active) in [9]; 20.9 µM (active) in [11]; 23.5 µM (active) in [12]; 16.6 µM (active) in assay [13]; 20.9 µM (active) in assay [14]; 5.9 µM (active) in assay [17]. In addition, the Potency in assay [15] was 20.9 µM (active).

As to `COc1ccc2c(c1)CC[C@H]1[C@@H]2CC[C@]2(C)[C@@H](NCCCCCCN3C(=O)C=CC3=O)CC[C@H]12`, the Potency entry in assay [1], in [2], in assay [16], in [3], in [4] and in assay [6] was “inactive” each time. Also, the Potency result in [7], in [10], in [14] and in assay [18] was “inactive” each time.

Take `CN1CCN2c3ncccc3Cc3ccccc3C2C1` (configuration not stated): the Potency entry in assay [1], in assay [2], in assay [16], in assay [4], in [5] and in assay [6] was “inactive” each time. Also, the Potency result in assay [7], in assay [9], in assay [10], in assay [12] and in assay [14] was “inactive” each time. For the same compound, the Potency in assay [17] was 1.05 µM (active).

`Fc1ccc(C(c2ccc(F)cc2)N2CCN(CC=Cc3ccccc3)CC2)cc1`: the Potency entry in assay [1], in assay [2], in assay [16], in assay [3], in assay [5] and in assay [6] was “inactive” in each case. Also, the Potency result in assay [7], in [11], in assay [14], in assay [18] and in assay [15] was “inactive” each time.

As to `CCNC(=O)CCCC=CC[C@@H]1[C@H](C=CC(O)CCc2ccccc2)[C@@H](O)C[C@@H]1O` (some centres not stated), the Potency result in assay [1], in assay [2], in [3], in assay [6], in assay [7] and in assay [8] was “inactive” each time. Moreover, the Potency entry in [11], in assay [12], in assay [14], in [18] and in [17] was “inactive” each time. Further, the Potency in [4] was 10.5 µM (active); in assay [15] it was 7.43 µM (active).

For `O=C(O)C1=CC(O)C(O)[C@H](O)C1` (some centres not stated), the Potency entry in assay [1], in [2], in assay [3], in [5], in [6] and in assay [9] was “inactive” in each case. Besides, the Potency entry in assay [10], in assay [12], in assay [14], in [18], in assay [17] and in assay [15] was “inactive” in each case.
